IMPase Li inh – qHTS Assay for Identifying the Cell-Membrane Permeable IMPase Inhibitors: Potentiation with Lithium; CHO-M1 cells, IP1 TR-FRET (IP-One), carbachol + lithium; Potency, µM (highest dose often 59.4 µM), for the others: top-dose activity, negative = IMPase inhibition, most hits filed as inhibitors; 0.35% of 210,000 active;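 note: IP1 builds up when IMPase is blocked and the TR-FRET signal falls; potency is the fitted concentration of half-maximal effect; plate controls were basal vehicle for no effect and high inhibitor control for full effect; nearly all actives have a fitted effect of over 50% in size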
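CHO cells stably expressing M1 receptor (2000/well, cultured 16–30 h) treated 30 min at 37C with compound plus low lithium. Cytosolic IP1 by TR-FRET (665/620 ratio and 620 channel) after 10 min lysis; AC50 by Hill fit.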
IMPase cell inh – qHTS Assay for Identifying the Cell-Membrane Permeable IMPase Inhibitors. Inositol monophosphatase 1 (Rattus norvegicus), P97697. CHO-M1 cells, IP1 accumulation, HTRF TR-FRET ratio. inhibition (IP1 accumulation), % at 46.1 µM. 120,000 tested, under 10 active; active = well fitted curve in the direction sought with a large enough effect in the signal ratio, not every such curve was filed as active; inconclusive = small, poorly fitted or top-dose-only effect, or a change in a side signal; inactive = no such curve, though single readings can be large or run the other way; the % refers to the signal ratio;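 note: cells stimulated with carbachol in lithium chloride buffer; plate controls were DMSO basal wells for no effect and reference inhibitor wells for full effect; higher means more IMPase inhibition seen as more IP1 and lower FRET ratio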
Target sequence (P97697 whole entry, looked up): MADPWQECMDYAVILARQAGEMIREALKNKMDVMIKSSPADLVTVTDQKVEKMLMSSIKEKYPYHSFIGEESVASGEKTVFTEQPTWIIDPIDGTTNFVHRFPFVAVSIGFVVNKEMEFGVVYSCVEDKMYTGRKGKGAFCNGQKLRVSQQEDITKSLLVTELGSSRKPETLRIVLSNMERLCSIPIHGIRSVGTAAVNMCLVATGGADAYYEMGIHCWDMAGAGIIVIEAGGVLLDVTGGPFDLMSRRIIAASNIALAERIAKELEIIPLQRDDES
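CHO-M1 cells (CHO stably expressing M1 receptor), compound up to 46 uM final, stimulated with carbachol (50 uM as added) in buffer with 50mM LiCl, pH 7.4, 30 min at 37C. Cytosolic IP1 read by TR-FRET; AC50 from Hill fits.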
HPGD inh – qHTS Assay for Inhibitors of HPGD (15-Hydroxyprostaglandin Dehydrogenase) | 15-hydroxyprostaglandin dehydrogenase [NAD(+)] (Homo sapiens), P15428 | purified HPGD, NADH fluorescence kinetic, PGE2 substrate | Potency, µM, for the others: at the top dose activity change, negative = inhibition, most hits filed as inhibitors | 4.3% of 150,000 active; active = well fitted inhibition curve with a large enough effect, not every such curve was filed as active; inconclusive = small, poorly fitted or top-dose-only effect, or another doubt; inactive = no such curve, though single readings can be large or run the other way; note: potency is the fitted concentration of half-maximal effect; % is set by controls: 0 for no effect and ±100 for the full control effect
Target sequence (P15428 whole entry, looked up): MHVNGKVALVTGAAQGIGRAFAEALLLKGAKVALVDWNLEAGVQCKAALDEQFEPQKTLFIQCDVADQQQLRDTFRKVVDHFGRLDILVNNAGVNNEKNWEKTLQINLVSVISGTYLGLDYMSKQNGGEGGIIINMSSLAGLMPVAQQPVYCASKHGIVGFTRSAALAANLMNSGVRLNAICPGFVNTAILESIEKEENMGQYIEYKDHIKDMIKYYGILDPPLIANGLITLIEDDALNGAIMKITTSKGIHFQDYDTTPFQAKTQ
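NADH formation kinetics: reaction with 30 uM PGE2 and 1 mM NAD+ (final), 20 nM enzyme, Tris-HCl pH 8 with Tween 20, after 15 min compound preincubation at room temperature. Fluorescence change, last versus first of five reads.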
HTT cytoprotect – qHTS Multiplex Assay to Identify Dual Action Probes in a Cell Model of Huntington: Cytoprotection (ATP) | Potency, µM (top dose mostly 56.4 µM), for the others: cytoprotection (ATP increase), hits mostly activators | PC12 HTT-Q103 induced, cytoprotection, ATP luminescence, 40 h | 0.14% of 230,000 active; note: potency is the fitted concentration of half-maximal effect; % of control where 0% means no effect; nearly all actives have a fitted effect of over 45% in size
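Compounds added alongside 100 nM tebufenozide, which induces toxic Q103 huntingtin exon 1-GFP in stable PC12 cells; surviving cells quantified by luminescent ATP measurement. Medium: phenol red-free DMEM, 5% equine and 5% calf serum.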
ALDH1A1 inh – qHTS Assay for Inhibitors of Aldehyde Dehydrogenase 1 (ALDH1A1). Potency, µM (doses to about 75.3 µM), for the others: at the highest dose activity, negative = inhibition, most hits filed as inhibitors. 7.3% of 220,000 active. Purified ALDH1A1, NADH fluorescence, propionaldehyde substrate. AID 1030, 2008. Aldehyde dehydrogenase 1A1 (Homo sapiens), P00352; active = well fitted inhibition curve with a large enough effect, not every such curve was filed as active; inconclusive = small, poorly fitted or top-dose-only effect, or another doubt; inactive = no such curve, though single readings can be large or run the other way;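 note: potency is the fitted concentration of half-maximal effect; plate controls were no enzyme wells and a reference inhibitor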
HttQ103 aggreg – qHTS Multiplex Assay to Identify Dual Action Probes in a Cell Model of Huntington: Aggregate Formation (GFP); PC12 HttQ103-GFP aggregates, Acumen cytometry, 40 h; Potency, µM (titrated, usually from 46.1 µM), without a hit: top-dose activity change, negative = inhibition, most hits filed as inhibitors; 1.1% of 220,000 active; AID 1688, 2009; note: potency is the fitted concentration of half-maximal effect; % is set by controls: 0 for no effect and ±100 for the full control effect; nearly all actives have a fitted effect of over 60% in size
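Aggregates are detected as GFP objects 1–25 µm with signal 6 STDEV over background in lysates of induced PC12 cells. These carry Huntingtin exon 1 with 103 glutamines fused to GFP under an ecdysone promoter; compounds titrated.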
* marks the source's active call; other numbers are inactive results; u = inconclusive; x = no result shown; ! = repeats disagree; [ ] = dose if it differs, or a comment. Sampled rows, rich in hits. Any-hit rate of the full collection: about 9.4%. Unless noted, calls come from the whole dose curve; as a rule, active = well fitted curve in the direction sought with a large enough effect; inconclusive = small, poorly fitted or top-dose-only effect, or another doubt; inactive = no such curve, though single readings can be large; an effect the other way counts as inactive or inconclusive.

SMILES	IMPase Li inh	IMPase cell inh	HPGD inh	HTT cytoprotect	ALDH1A1 inh	HttQ103 aggreg
COc1ccc(CCNC(=O)c2c(C)nc3ccccn23)cc1	4%	x	x	-1%	-11%	-8%
COc1ccc(CCNC(=O)CSc2ccsc2[N+](=O)[O-])c(OC)c1	10%	x	x	16%[10 µM]	14µM*	12%
O=C(c1ccco1)N1CCN(C2CC(=O)N(c3ccccc3)C2=O)CC1 (configuration not stated)	23%[38.3 µM]	-1	-12%	-15%	20µM*	20%[9.22 µM]
Cn1cccc1CC(=O)N/N=C/c1ccco1	x	x	x	14%[10 µM]	x	-11%[9.22 µM]
O=C(COc1ccc([N+](=O)[O-])cc1)NCCC1=CCCCC1	11%	x	-11%	-4%[10 µM]	10µM*	-6%
O=C1c2ccc(O)c(O)c2C(=O)c2c(O)ccc(O)c21	141%	x	11µM*	-231%	u	x
CC1CCC(C(C)C)C(OC(=O)CSc2nccc(=O)[nH]2)C1 (configuration not stated)	4%[38.3 µM]	4	-2%	17%[10 µM]	25µM*	0%
Cn1c(=O)c(-c2ccc(Cl)cc2)nc2cnc(Oc3ccccc3)nc21	11µM*	x	-8%	19%	u	x
COc1ccc(Nc2nc(N)nc(CSc3nc(C)cc(C)n3)n2)cc1	22%	x	x	6%[10 µM]	1%	-1%[9.22 µM]
CC(=O)Nc1nonc1-c1nc2ccccc2n1CCC#N	4%[38.3 µM]	-14	-27%	-2%[10 µM]	u	-5%
COCCCNc1ncnc2c1cnn2-c1ccc(C)cc1C	-4%[38.3 µM]	-5	7.9µM*	-22%[0.074 µM]	-6%	-18%
CCN(CC)S(=O)(=O)c1cccc(C(=O)N/N=C/c2ccc([N+](=O)[O-])o2)c1	4%	x	x	-93%	u	u
Cc1cc2c(nc1C)CCCN2C[C@H](C)O/N=C1/[C@H]2O[C@@H]2[C@@H](O)[C@H]2[C@H]1CCn1c(=O)n(-c3ccccc3)c(=O)n12	x	x	x	-5%[10 µM]	u	x
Cc1ccc2nc(-c3cc(NC(=O)/C=C/c4ccccc4)ccc3Cl)oc2c1	x	-16	x	x	x	x
CCCS(=O)(=O)c1nc(S(=O)(=O)c2ccc(C)cc2)c(NCCCN2CCOCC2)s1	-1%[38.3 µM]	6	-15%	-1%	14µM*	13%
COC(=O)c1cccc(NC(=O)c2ccc3c(c2)C(=O)N(CC2CCCO2)C3=O)c1 (configuration not stated)	18%[38.3 µM]	-1	-8%	1%	1.4µM*	7%
COc1ccc(C(=O)c2ccc(OC)cc2OC)cc1	x	x	x	1%[10 µM]	x	-22%[9.22 µM]
Cc1csc(=Nc2ccccc2)n1Cc1ccco1	26%	x	x	-15%	15µM*	5%
O=C(COc1ccccc1)Nc1cccc(-c2nnc(-c3ccccc3)o2)c1	3%[38.3 µM]	8	4.5µM*	-118%[0.074 µM]	-3%	-13%
CC(C)CCN1CCc2nc(COc3ccccc3)c3c(c2C1)COC(C)C3 (configuration not stated)	x	x	x	5%[10 µM]	7%[13.5 µM]	x
NC(C(=O)O)[C@H](O)C(=O)O (some centres not stated)	-5%	x	x	-3%	u	x
Cc1ccc(C(=O)O)cc1-n1c(C)cc(C=O)c1C	11%	x	x	9%[10 µM]	2µM*	1%[9.22 µM]
COc1cccc(C2NC(=S)NC3=C2CCc2ccccc23)c1 (configuration not stated)	x	-2	x	-9%[10 µM]	0.22µM*	29%
CCOC(=O)C1=C(C)OC2(O)c3ccccc3C(=O)C12O (configuration not stated)	x	x	x	6%[10 µM]	x	-7%[9.22 µM]
Cc1ccc(Cl)cc1N1CCN(CCCNC(=O)c2nnc(Cc3cccc(Cl)c3)o2)CC1	x	19	x	x	x	x
SMILES	IMPase Li inh	IMPase cell inh	HPGD inh	HTT cytoprotect	ALDH1A1 inh	HttQ103 aggreg
CCOC(=O)CN1C(=O)N[C@@H](c2ccccc2)[C@H](C(=O)OC)[C@H]1C	0%	x	-7%	-28%[10 µM]	1%[13.5 µM]	x
CCOc1ccc(-n2cccc2C=O)cc1	-4%	1	-12%	1%[10 µM]	u	-14%
Cc1ccc(OCCn2c(-c3ccc(Br)cc3)nc3ccccc3c2=O)cc1C	x	5	x	x	x	x
CCCCOc1ccc(S(=O)(=O)Nc2cccnc2)cc1	-1%[38.3 µM]	10	-12%	-19%	7%	11µM*
Cc1onc(-c2c(F)cccc2Cl)c1-c1nnc(-c2cccc3ccccc23)o1	x	x	x	-1%[10 µM]	x	-5%[9.22 µM]
C=CCn1c(O)c(N=NC(=O)c2ccccc2NS(=O)(=O)c2cccs2)c2ccccc21	x	1	x	-16%[10 µM]	4.5µM*	23%
COc1ccc(Nc2nc(C(=O)NCc3ccco3)cs2)cc1	x	x	x	4%[10 µM]	x	-7%[9.22 µM]
Cc1ccc(NC(=O)Cn2cccc2)c(Br)c1	-7%[38.3 µM]	7	14µM*	-3%	-4%	17%
COc1cc(/C=C(\C#N)C(=O)NCCc2ccccc2)cc(OC)c1O	5%	x	x	-27%	-2%	-9%
O=C(CSC(=S)N1CCCC1)c1cc(Br)cc(Br)c1O	-4%	x	x	-56%	16µM*	u
COc1ccc(OC)c(NC(=O)NNC(=O)CCCOc2ccc(Cl)cc2C)c1	6%	x	x	-5%[10 µM]	-3%	11%[9.22 µM]
O=C1C=C(N2CCN(c3ccccn3)CC2)C(=O)c2c(O)ccc(O)c21	16%	x	-12%	-30%[10 µM]	-10%[13.5 µM]	x
Cn1c(=O)[nH]c(=O)c2c1nc(CN1CCN(c3ccccc3F)CC1)n2CCCc1ccccc1	8%	-2	7%	-5%[10 µM]	3.2µM*	6%
COc1cc(NC(=O)c2cc3nc(C)cc(C)n3n2)c(OC)cc1Cl	20%[38.3 µM]	9	u	14µM*	u	x
CCOC(=O)c1c(C)n(OCc2ccccc2)c2ccc3nonc3c12	13%	5	u	-1%[10 µM]	u	10%
CC(=O)OCC#CCSc1nnc(-c2cccc(Br)c2)o1	x	6	x	x	x	x
O=S(=O)(Oc1ccccc1/C=N/n1cnnc1)c1ccccc1	1%	x	x	-9%	22µM*	-3%[9.22 µM]
O=C(C1CCN(C2CC(=O)N(c3ccc(Cl)cc3)C2=O)CC1)N1CCOCC1 (configuration not stated)	34%[38.3 µM]	3	-9%	-7%	13µM*	16%
COc1ccc(NS(=O)(=O)c2ccc3nc(COc4ccc5ccccc5c4)[nH]c3c2)cc1	x	9	x	-33%[10 µM]	-5%	-8%
